# Screens: PubChem, several laboratories
# APOBEC3A inh: APOBEC3A ssDNA deaminase inhibitors, primary screen, selectivity assay for APOBEC3G inhibitor project, biochemical, FAM/TAMRA oligo cleavage fluorescence; DNA dC->dU-editing enzyme APOBEC-3A (Homo sapiens), P31941; recombinant A3A, FAM/TAMRA ssDNA deamination fluorescence; inhibition, % at 20 µM; 330,000 compounds, 0.41% hits; AID 493011, 2011;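 active means at least 40% inhibition at 20 µM here, with at most 30% in a related deaminase screen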;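 further: plate controls were A3A with DMSO for no effect and wells lacking A3A enzyme for full effect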
# Target sequence (P31941 whole entry, looked up): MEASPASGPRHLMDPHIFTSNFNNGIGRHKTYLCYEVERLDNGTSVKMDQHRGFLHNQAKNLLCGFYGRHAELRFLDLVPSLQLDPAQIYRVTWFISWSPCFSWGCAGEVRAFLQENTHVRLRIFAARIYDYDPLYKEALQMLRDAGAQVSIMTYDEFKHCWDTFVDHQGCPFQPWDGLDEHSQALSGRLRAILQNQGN
# ALR H2O2 inh: inhibitors of human ALR sulfhydryl oxidase, primary screen, biochemical, H2O2 detection, HRP-luminol luminescence, single point | 290,000 compounds, 3.8% hits | AID 485317, 2010 | FAD-linked sulfhydryl oxidase ALR (Homo sapiens), P55789 | purified ALR, DTT oxidation | inhibition, % (concentration not given with the values);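 active means mean replicate inhibition above about 79%, with every replicate also reaching it, limit read from the data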
# Target sequence (P55789 whole entry, looked up): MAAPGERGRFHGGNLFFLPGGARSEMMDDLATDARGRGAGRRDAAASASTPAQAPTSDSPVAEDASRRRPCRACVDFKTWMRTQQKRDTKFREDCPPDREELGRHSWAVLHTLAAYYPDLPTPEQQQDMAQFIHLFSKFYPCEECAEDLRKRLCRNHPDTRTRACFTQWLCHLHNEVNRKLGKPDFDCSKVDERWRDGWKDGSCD
# A3G deaminase: APOBEC3G DNA deaminase inhibitors, primary screen, biochemical, fluorescence, single-stranded DNA substrate, uHTS; AID 493012, 2011; DNA dC->dU-editing enzyme APOBEC-3G (Homo sapiens), Q9HC16; inhibition, % at 20 µM; recombinant A3G, ssDNA deamination FAM/TAMRA fluorescence; 330,000 compounds, 0.28% hits;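 active means inhibition of at least 40% at 20 µM, with no more than 30% in the related APOBEC3A deaminase screen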;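 further: plate controls were DMSO wells with A3G for no effect and wells lacking A3G enzyme for full effect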
# Yeast superoxide: reduction of superoxide in aged yeast, primary screen, HTS; S. cerevisiae aged cells, superoxide DHE fluorescence; active compounds read low; superoxide response (% of plate mean), % at 10 µM; 330,000 compounds, 0.18% hits;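 active means superoxide response under a set limit, about three screen SD below normal, cut at about 65% in these data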;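 further: yeast aged for seven days with compound at 30 °C before DHE staining; 100% = average MFI of all compound-treated wells on the plate with controls excluded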
# NRP1-CendR mod: modulators of CendR peptide binding to NRP-1, primary screen, biochemical, fluorescence polarization, uHTS | FAM-RPARPAR peptide binding to NRP-1 | Neuropilin-1 (Homo sapiens), O14786 | inhibition, % at 25 µM | 360,000 compounds, 0.85% hits;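 active means inhibition or corrected inhibition above about 18%, plus a signal ratio from 0.5 to 1.5, limit read from the data, passing the limit was not always enough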
# M18AAP inhibitor: PfM18AAP inhibitors, malaria aminopeptidase, primary screen, biochemical, QFRET, recombinant enzyme; H-Glu-NHMec fluorogenic cleavage; inhibition, % at 7.35 µM; 290,000 compounds, 1.2% hits; AID 1822, 2009;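 active means inhibition above the campaign mean inhibition over all tested compounds plus 3 SD, cut at about 28% in these data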;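 further: 0% = plate median of test compound wells and 100% = 2 mM ZnCl2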
# An asterisk follows results filed as active; · = no result shown. A selection: hits, their analogues and other compounds. The true share with any hit is near 5.2%.
SMILES,APOBEC3A inh,ALR H2O2 inh,A3G deaminase,Yeast superoxide,NRP1-CendR mod,M18AAP inhibitor
CCN(CC)c1ccc(NC(=O)CCNC(=O)c2ccco2)cc1,0,99*,0,84,5,5
CS(=O)(=O)c1ccccc1-c1nnc(NC(=O)COc2ccc(Cl)cc2)o1,-4,·,-3,100,4,·
CC1=CC(=C(C#N)c2nc3ccccc3s2)C=C(C)N1CC1CCCO1 (stereo not given),2,95*,-2,114,-12,-5
Cc1cccc(-c2c3c(=O)n(C)c(=O)n(C)c3cn2-c2ccc(O)cc2)c1,-1,95*,-3,93,-16,-2
O=C(COc1ncnc2ccccc12)NCc1ccco1,2,-3,2,98,-4,-5
COc1ccc(N2CCN(CC(=O)Nc3ccc(C)cc3)CC2)cc1,-7,90*,-3,106,4,1
COc1ccc(N(CC(=O)Nc2ccccc2C(F)(F)F)C2=NC3CS(=O)(=O)CC3S2)cc1 (stereo not given),0,97*,-7,105,8,1
COc1ccc(-c2nnn(CC(=O)N(CC(=O)NC3CCCC3)c3ccccc3)n2)cc1OC,-4,-5,-8,92,15,-2
COc1ccc(N2C(=O)C3C(C2=O)C3(c2ccccc2)c2ccccc2)cc1 (stereo not given),-5,-1,0,107,9,-2
N=C1CCC(=N)c2c1c(O)c1ccccc1c2O,46,63,44,171,27*,15
Cc1ccc(C(=O)C2CCN(CC(=O)Nc3ccc(N(C)C)cc3)CC2)cc1,2,98*,-5,74,3,4
O=C1NC(=O)/C(=C\c2ccc(Sc3ccc(Cl)cc3)o2)N1,13,90*,9,139,18,-6
Cc1cc[n+](-c2[nH]c(=O)sc2/C=N/N=C(\[O-])c2ccncc2)cc1C,-4,18,-4,92,-5,29*
COc1ccc(S(=O)(=O)N/N=C(/C)c2ccncc2)c(OC)c1,-3,81*,-6,97,-1,5
Cc1ccc2c(c1)c1c(c(=O)n(-c3ccccc3C)c(=O)n1CC(=O)NCC1CCCO1)n2C (stereo not given),-1,-10,-3,78,31*,10
O=C1CNC(=S)N1c1nc2ccccc2s1,4,95*,0,88,0,19
Cc1ccc(NC(=O)CSc2nc3ccc(Nc4nc(N5CCOCC5)nc(N5CCOCC5)n4)cc3s2)cc1,1,-5,0,85,-6,-6
COc1ccc(Cl)cc1NC(=O)COc1cccc(-n2cnnn2)c1,-1,-24,-3,88,7,2
CC(=C\c1ccccc1)/C=C1/SC(=S)N(CCCC(=O)O)C1=O,-3,14,-8,104,-192,-6
O=C(NC(=S)NCCN1CCOCC1)c1ccc(F)cc1,-5,4,-14,93,1,-1
COc1ccc(/C=N/Nc2nnc(Cc3ccc(OC)c(OC)c3)c(=O)[nH]2)cc1OC,0,0,-5,88,-6,-7
COc1ccc(S(=O)(=O)N2CCCCCC2)cc1NC(=O)Cc1cccc(C(F)(F)F)c1,·,·,·,·,3,·
O=C(O)Cc1ccc(NS(=O)(=O)c2c(Cl)cccc2Cl)cc1,-1,-3,-6,88,-4,4
Cc1cccc(C)c1OCc1nnc(SCC(=O)Nc2ccc(N3CCOCC3)cc2)o1,2,-1,0,110,10,4
Cc1ccc(NC=C(S(=O)(=O)c2ccccc2)S(=O)(=O)c2ccccc2)c(C)c1,0,-1,-8,97,0,-1
SMILES,APOBEC3A inh,ALR H2O2 inh,A3G deaminase,Yeast superoxide,NRP1-CendR mod,M18AAP inhibitor
CCCCCCCN1CCC(=O)N([C@H](CO)CC(C)C)CC1,6,-6,7,101,27*,1
CN=c1scc(C)n1/N=C/c1ccc(O)cc1,-3,99*,-9,93,-4,16
COc1ccc(C(=O)COC(=O)c2ccn(C)n2)cc1,0,·,0,90,10,-8
COc1ccc2nc(NC(=O)C3COc4ccccc4O3)sc2c1 (stereo not given),-2,·,-4,92,2,-4
CCN(CC)c1ccc(/C=N/NC(=O)OC)c(O)c1,-5,98*,-4,68,0,19
COc1cccc(OC)c1C(=O)Nn1c(-c2cccc(C)c2)nc2ccccc2c1=O,-3,-2,-1,96,0,-11
CCOC(=O)C1=C(c2ccccc2)NC(=O)NC1c1cc(Br)c(O)c(OC)c1 (stereo not given),3,30,3,117,8,9
CC(=O)c1ccc(N2CCN(C(=O)/C=C/c3ccc(S(=O)(=O)N4CCOCC4)cc3)CC2)cc1,-2,-5,-10,113,26*,-2
COc1cccc(-c2cc(C(=O)NN3CCOCC3)c3ccccc3n2)c1,5,-4,5,113,9,-2
CCCCCC[n+]1ccccc1/C=C/c1ccc(N(C)C)cc1,·,·,·,·,124,·
O=C(COC(=O)Cc1cccs1)NCc1ccc(F)cc1,6,1,-4,102,25*,5
CC1CCC(NC(=O)Nc2cccs2)CC1 (stereo not given),-2,98*,-3,102,0,15
CC(=O)Nc1ccc(CNc2nc(NC(C)C)nc3ccsc23)cc1,·,·,·,·,28*,·
O=C(CSc1nc(=O)n(CCCN2CCOCC2)c2c1CCC2)Nc1ccc([N+](=O)[O-])cc1,0,98*,3,110,6,·
C/C=C(/C)C(=O)Nc1cccc(C2=NOC3(C2)C[C@H](C(N)=O)N(C(=O)c2ccccc2)C3)c1 (stereo not given in full),1,-4,-5,94,-2,·
Cn1cc(SCC(=O)Nc2nc3ccccc3s2)c2ccccc21,-1,98*,-7,95,-19,-8
Cn1cnnc1SCc1ccc(C(=O)N/N=C(\CCC(=O)O)c2ccc(C(C)(C)C)cc2)cc1,·,98*,·,77,1,2
Cc1ccc(-c2nc3ncccn3c2Nc2ccc3c(c2)OCCO3)cc1,-8,96*,-7,100,-2,3
COc1ccc(N2CCN(C(=O)CCc3nnc4ccc(N5CCC(C)CC5)nn34)CC2)cc1,-6,90*,-7,133,9,14
O=C(c1ccccc1)c1cccn1CC(=O)N1CCN(c2ccccc2)CC1,0,97*,-1,98,14,6
COc1cc(C(=O)Nc2ccc(O)cc2C(=O)O)ccc1OC(C)=O,0,87*,-2,109,1,9
N#C/C(=C\c1c[nH]c2ccccc12)C(=O)NC1CCCC1,-6,96*,-5,98,-39,13
